# Active and inactive are the calls of the source.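 Rule for the calls, unless noted: active = NADPH fluorescence slope more negative than the mean of all samples by about 3 SD, 99.7% confidence; inactive = the rest.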
# Key:
# [1] = inhibitors of TNFa-induced NFkB p65 translocation, primary screen, imaging, HUVEC, MLSMR starter and 10KST1 sets (AID 438;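 active = inhibition above 20% together with a positive visual image hit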;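 note: compound added about 3h40 before a 20 min TNFalpha stimulation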;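 for inhibition: signal is the nuclear over cytoplasmic p65 intensity ratio per well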); settings: HUVEC TNFa-induced p65 nuclear translocation; cell count: measured here: nuclei count (cytotoxicity indicator), at 2.08 µM; inhibition: at 2 µM, stronger effect = higher value, 0% TNFa-plus-vehicle, 100% no-TNFa wells
# [2] = reduction of polyQ htt aggregates in cells – imaging, exon1htt(103Q)mCFP cells, high-content imaging, primary screen (AID 483;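 active = visual image review flags a hit and inhibition of aggregation exceeds 20%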;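 note: compound exposure lasted 3 days before fixation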;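 for nuclei count: percent of the per-plate median nuclei count of sample wells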); settings: exon1htt(103Q)mCFP cell line, aggregate imaging, at 2 µM; inhibition of aggregation: stronger effect = higher value; nuclei count: measured here: cell count, toxicity
# [3] = endothelial E-selectin expression blockers – imaging, HUVEC, immunofluorescence, MLSMR starter and 10KST1 sets, primary screen (AID 487;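 active = visually confirmed hit in the image check and inhibition above 20%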;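 for inhibition: signal is fraction of cell area covered by stained E-selectin grains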;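 for nuclei count: 100% = median nuclei count of all wells on the same plate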); settings: HUVEC TNFalpha-induced E-selectin immunofluorescence imaging, at 2 µM; inhibition: stronger effect = higher value; nuclei count: measured here: cell number, toxicity
# [4] = biological target: Voltage-gated potassium channel subunit beta-2 (Rattus norvegicus) (UniProt P62483); test: inhibitors of rat Kvbeta2 reductase activity – biochemical, NADPH fluorescence, primary screen (AID 622;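 active = fluorescence slope higher than the sample average by over 3 SD, cut at about -0.22 in these data, passing the limit was not always enough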;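 note: slope of raw intensity against log time taken from 70 to 1610 s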); settings: recombinant KvBeta, 4-cyanobenzaldehyde reduction, at 10 µM, stronger effect = higher value
# Sequence of Voltage-gated potassium channel subunit beta-2 (Rattus norvegicus) (P62483 whole entry, looked up): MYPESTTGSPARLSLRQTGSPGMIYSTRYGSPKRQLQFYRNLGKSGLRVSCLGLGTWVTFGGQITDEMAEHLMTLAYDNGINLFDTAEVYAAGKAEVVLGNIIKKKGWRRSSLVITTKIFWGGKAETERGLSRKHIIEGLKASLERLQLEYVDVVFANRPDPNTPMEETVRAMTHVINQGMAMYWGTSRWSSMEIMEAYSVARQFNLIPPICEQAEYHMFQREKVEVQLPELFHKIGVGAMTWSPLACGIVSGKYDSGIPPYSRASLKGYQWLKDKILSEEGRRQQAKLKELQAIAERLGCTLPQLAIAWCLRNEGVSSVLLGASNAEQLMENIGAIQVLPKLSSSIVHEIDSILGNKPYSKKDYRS
# [5] = biological target: Voltage-gated potassium channel subunit beta-2 (Rattus norvegicus) (UniProt P62483); test: enhancers of rat Kvbeta2 NADPH turnover – biochemical, NADPH fluorescence, primary screen (AID 623); settings: Recombinant KvBeta, NADPH fluorescence decrease slope, 10 min; at 10 µM; stronger effect = lower value;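 note: fluorescence intensity change per second fitted from 20 to 320 s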
# [6] = biological target: Alpha-2C adrenergic receptor (Homo sapiens) (UniProt P18825); test: compounds altering alpha2C-coupled GIRK flux – cell-based, HEK293 alpha2C/GIRK1/2, thallium flux, primary screen (AID 624;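 active = fluorescence slope after compound addition differing from the mean of all screened samples at 99.7% confidence, in either direction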;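 note: slope of fluorescence ratio to pre-addition baseline per second over 15 to 24 s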); settings: thallium flux BTC fluorescence, at 10 µM, actives lie on both sides
# Sequence of Alpha-2C adrenergic receptor (Homo sapiens) (P18825 whole entry, looked up): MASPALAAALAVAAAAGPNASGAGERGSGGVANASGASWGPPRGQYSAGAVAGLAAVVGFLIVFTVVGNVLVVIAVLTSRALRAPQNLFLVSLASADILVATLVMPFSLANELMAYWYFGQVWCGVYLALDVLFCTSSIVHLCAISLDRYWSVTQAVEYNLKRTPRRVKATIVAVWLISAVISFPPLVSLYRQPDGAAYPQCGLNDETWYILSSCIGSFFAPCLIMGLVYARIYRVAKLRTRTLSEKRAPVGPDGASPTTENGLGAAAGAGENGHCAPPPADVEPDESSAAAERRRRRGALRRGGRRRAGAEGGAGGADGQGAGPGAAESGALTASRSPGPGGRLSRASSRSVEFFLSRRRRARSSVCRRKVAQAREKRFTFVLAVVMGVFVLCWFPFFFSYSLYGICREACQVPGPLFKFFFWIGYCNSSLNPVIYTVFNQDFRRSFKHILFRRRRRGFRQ
# [7] = blockers of RIG-like receptor reporter activation – cell-based, Sendai virus stimulus, luciferase, 10K MLSCN set, TLR/RLR signaling modifier project, primary screen (AID 602276;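 active = inhibition at or above 50% at 10 µM; inactive = inhibition below 50%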;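 note: firefly luciferase from ISG56 promoter only with Renilla not read in this screen; 0% = Sendai virus plus DMSO and 100% = medium plus DMSO without virus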); settings: HEK293 RL24 IRF3 luciferase reporter, at 10 µM, stronger effect = higher value
# [8] = TLR3 IRF3 reporter activation blockers – cell-based, poly I:C stimulus, luciferase, 10K MLSCN set, primary screen (AID 602277;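 active = inhibition of the reporter signal at or above 50%; inactive = inhibition below 50%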); settings: HEK293-TLR3 RL24 IRF3 luciferase reporter, at 10 µM, stronger effect = higher value
Structure (SMILES),cell count [1],inhibition [1],inhibition of aggregation [2],nuclei count [2] [%],inhibition [3],nuclei count [3] [%],fluorescence slope [4],NADPH fluorescence slope [5],slope [6],inhibition [7],inhibition [8]
COc1cc(C)c(-c2cc(C(=O)O)c(C)o2)cc1C(C)C,451,-7.7% (inactive),-1.5% (inactive),95.9,-99% (inactive),130,-0.416 (inactive),6.3e-06 (inactive),0.00528 (inactive),12.3% (inactive),17.2% (inactive)
O=c1cnnc(NCc2ccccc2)[nH]1,696,-11.2% (inactive),9.3% (inactive),99.5,-32.9% (inactive),105,-0.418 (inactive),-2.6e-05 (inactive),0.00324 (inactive),1.13% (inactive),8.35% (inactive)
O=C(Nc1ccc(N2CCCC2)cc1)c1cccc(F)c1,694,1.6% (inactive),24.1% (inactive),94.5,-83.5% (inactive),148,-0.436 (inactive),7e-06 (inactive),0.0066 (inactive),11.4% (inactive),-67.8% (inactive)
N#Cc1nc(-c2ccco2)oc1NCCc1ccccc1,686,-7.5% (inactive),-10.1% (inactive),88.8,-3% (inactive),107,-0.463 (inactive),-4.3e-05 (inactive),0.0039 (inactive),-33.8% (inactive),-56.1% (inactive)
CCOC(=O)CNC(=O)CSc1ncnc2c1cnn2Cc1ccccc1,597,12.6% (inactive),-12.1% (inactive),103,-157% (inactive),134,-0.374 (inactive),-0.000157 (inactive),0.0067 (inactive),2.57% (inactive),24.8% (inactive)
CC1CCc2nn(CC(=O)NCCCN3CCOCC3)cc2C1 (configuration not stated),608,10.3% (inactive),-17.8% (inactive),125,28.4% (inactive),107,-0.578 (inactive),-1.9e-05 (inactive),0.0058 (inactive),8.95% (inactive),36.3% (inactive)
COc1cc2c(cc1NC(=O)CN1CCN(S(=O)(=O)c3ccc(F)cc3)CC1)oc1ccccc12,583,-2.4% (inactive),-2.8% (inactive),95.8,-33.6% (inactive),88.8,-0.364 (inactive),1.3e-05 (inactive),0.0037 (inactive),2.2% (inactive),30.3% (inactive)
